Sfp PPTase inh – blocks B. subtilis Sfp PPTase activity; Biochemical Sfp PPTase activity, qHTS; Potency, µM, actives largely listed as inhibitors; Q9F4F7; AID 1490; 3.5% of 310,000 active;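 further: the enzyme is Sfp with the accession as filed and its product quenches rhodamine fluorescence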
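Buffer: 50 mM Hepes-Na pH 7.6, 10 mM MgCl2, 0.01% Nonidet P-40, 0.01% BSA. Enzyme 15 nM, pre-exposed to compound 15 min; substrates then added and fluorescence change tracked over 30 min.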
BAZ2B inh – blocks human BAZ2B; AID 504333; 4.4% of 360,000 active; Potency, µM (titrated, usually from 114 µM), hits mostly inhibitors; AlphaScreen BAZ2B-H3K14Ac peptide displacement; further: nearly all actives have a fitted effect of over 60% in size
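Compounds, titrated to a top concentration of 110 uM, were incubated 30 min at room temperature with preformed BAZ2B/acetyl-K14 H3 peptide complex (50 nM each). Proximity signal was measured by AlphaScreen after 20 min with beads.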
G9a block – inhibitors of human histone lysine methyltransferase G9a. Q96KQ7. G9a H3K9 monomethylation, AlphaScreen, 2 h. Potency, µM (doses to about 102 µM), usual class: inhibitors. 8.8% of 350,000 active; further: nearly all actives have a fitted effect of over 75% in size
Target sequence (Q96KQ7 913-1193 limits assumed): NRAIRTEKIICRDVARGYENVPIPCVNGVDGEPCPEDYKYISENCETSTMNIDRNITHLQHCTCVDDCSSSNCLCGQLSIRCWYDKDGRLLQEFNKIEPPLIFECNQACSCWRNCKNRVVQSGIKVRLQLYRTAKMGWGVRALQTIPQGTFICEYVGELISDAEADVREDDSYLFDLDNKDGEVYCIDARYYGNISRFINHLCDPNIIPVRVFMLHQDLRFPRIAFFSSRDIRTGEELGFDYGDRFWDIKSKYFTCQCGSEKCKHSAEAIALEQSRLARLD
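G9a (20 nM) preincubated 15 min RT with compounds, then 500 nM biotinylated H3K9 peptide and 20 uM SAM added; 2 h RT reaction. Monomethyl-H3K9 product detected by AlphaScreen with anti-H3K9me1 antibody, streptavidin donor and anti-rabbit IgG acceptor beads.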
PLK1 PBD inh – inhibitors of human PLK1 polo-box domain binding. P53350. Potency, µM, hits mostly inhibitors. Plk1 PBD binding of FITC phosphopeptide, fluorescence polarization. 2.8% of 360,000 active; further: series mostly up to about 57 µM; nearly all actives have a fitted effect of over 65% in size
HP1b chromo inh – inhibitors of HP1-beta chromodomain binding to methylated histone tails | P83916 | AlphaScreen HP1-beta / biotin-H3K9me3 peptide binding | Potency, µM (series often up to 114 µM), most hits filed as inhibitors | 0.56% of 390,000 active; further: nearly all actives have a fitted effect of over 70% in size
Target sequence (P83916 whole entry, looked up): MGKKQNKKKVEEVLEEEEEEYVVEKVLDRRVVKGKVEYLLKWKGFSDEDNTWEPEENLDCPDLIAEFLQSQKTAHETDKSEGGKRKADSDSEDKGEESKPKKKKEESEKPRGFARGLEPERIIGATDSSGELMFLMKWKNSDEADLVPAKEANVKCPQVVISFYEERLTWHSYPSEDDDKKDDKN
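AlphaScreen: HP1-beta (50 nM) preformed 30 min with biotin-H3(1-18)K9me3 peptide (50 nM) in PBS pH 7.4, 0.01% Tween-20. Compound added for 30 min at RT, then streptavidin donor/nickel chelate acceptor beads (10 ug/mL) for 30 min.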
JMJD2A Tudor inh – inhibitors of human JMJD2A Tudor domain; Potency, µM (highest dose often 114 µM), usual class: inhibitors; 4.4% of 390,000 active; AlphaScreen JMJD2A-Tudor / H3K4me3 peptide binding; further: nearly all actives have a fitted effect of over 50% in size
A number is an active result; i = inactive; ? = inconclusive; nt = no result shown; [ ] = remark or other dose. Compounds with a hit are over-represented: about 12% of the library has one in this group of screens. The call rests on the fitted dose curve; in most records, active means well fitted curve in the direction sought with a large enough effect; inconclusive means small, poorly fitted or top-dose-only effect, or another doubt; inactive means no such curve, though single readings can be large; an effect the other way counts as inactive or inconclusive.

SMILES	Sfp PPTase inh	BAZ2B inh	G9a block	PLK1 PBD inh	HP1b chromo inh	JMJD2A Tudor inh
CC(C)OC(=O)[C@@H]1CC[C@H](C)[C@@H](CCC[C@@H]2CC=C[C@H](CC#N)O2)O1	i	nt	nt	nt	nt	nt
O=C(CC1Nc2cccc3cccc(c23)NC1=O)Nc1ccc(F)cc1 (stereo unspecified)	?	?	?	i	i	i
CN(Cc1ccccc1)Cc1c(O)ccc2c(=O)c(-c3ccccc3)c(C(F)(F)F)oc12	nt	i	i	nt	i	i
Cc1cc(NC(=O)CSc2nc3ccsc3c(=O)n2Cc2ccccn2)n[nH]1	i	79.4µM	i	i	i	i
COc1ccc(OC)c(C2=Nn3c(nnc3-c3ccccc3O)SC2)c1	i	nt	nt	nt	nt	i
N#Cc1c(NC(=O)c2ccccc2Cl)n(Cc2ccccc2)c2nc3ccccc3nc12	i	i	?	15µM	i	i
COc1ccc(F)cc1S(=O)(=O)n1cc(C)nc1-c1ccccc1	i	i	i	4.2µM	i	22µM
Cc1cc(C)n(CC(=O)NNC(=O)c2ccc(NC(=O)CC#N)cc2)n1	nt	i	?	i	i	i
O=C(N/N=C/c1ccc2c(c1)OCO2)c1ccc2c(c1)OCCO2	i	i	i	i	i	i
COc1ccc(N2CCN(C(=O)c3cccc(F)c3)CC2)c([N+](=O)[O-])c1	i	?	i	i	i	?
O=C(c1ccco1)N1CCN(CC(=O)N2c3ccccc3CCc3ccccc32)CC1	?	18µM	?	i	14µM	1µM
CCc1nnc(N2C(=N)SCC2=O)s1	50µM	79µM	28µM	i	i	28µM
O=[N+]([O-])C(/C=C(\Cl)[N+](=O)[O-])=C(N1CCCCC1)N1CCCCC1	i	i	?	i	i	i
COc1cc(/C=N/Nc2ccc(C(F)(F)F)cn2)cc(OC)c1O	?	i	40µM	i	i	i
CCOC(=O)c1ccc(NS(=O)(=O)c2cc(-c3onc(C)c3C)ccc2C)cc1	nt	i	i	nt	i	i
CCOC(=O)N1CCC(N2C(=O)c3ccccc3C2Nc2cc(Cl)c(OC)cc2OC)CC1 (stereo unspecified)	i	45µM	45µM	i	i	?
Cc1ccc(-n2c(Cc3cccn3C)nnc2SCC(=O)N2CCc3ccccc32)cc1	i	50µM	45µM	i	?	?
O=C(Nc1nnc(C2=COCCO2)o1)c1cccc([N+](=O)[O-])c1	i	79µM	i	i	i	i
CCN(CC)S(=O)(=O)c1ccc2c(c1)N(CC(=O)NCCN1CCOCC1)C(=O)CO2	i	i	i	i	i	i
CCCCOC(=O)c1ccc(NC(=O)C2(c3cccs3)CCOCC2)cc1	nt	i	i	nt	i	i
CCN(C(=O)c1c(C)oc2ncn(CC(C)C)c(=O)c12)c1cccc(Cl)c1	nt	i	i	nt	i	i
CSc1nnnn1-c1ccc(Cl)cc1	i	i	nt	i	i	i
NC(=O)N=Nc1c(O)n(Cc2ccccc2)c2ccc(Br)cc12	i	i	i	i	i	i
COCCCN1C2=C(C(=O)CC(C)(C)C2)C(c2ccc(OC)c(OC)c2)C2=C1CC(C)(C)CC2=O	i	i	71µM	i	i	i
COC(=O)c1c(NC(=O)CN2C(=O)NC3(CCC(C)CC3)C2=O)sc2c1CCC2 (stereo unspecified)	nt	i	i[12.7 µM]	i	i	i
SMILES	Sfp PPTase inh	BAZ2B inh	G9a block	PLK1 PBD inh	HP1b chromo inh	JMJD2A Tudor inh
CCc1c(C)nc2nncn2c1Nc1ccc(C)c(F)c1	nt	i	i	nt	i	i
CC(=O)CCc1c(C)c2cccc(C)c2[nH]c1=O	i	?	?	i	i	i
COC1(OC)N=C(N)C2(C#N)C(c3ccc(C)cc3)C12C#N (stereo unspecified)	i	?	?	i	i	i
Cc1cc(/C=C2/NC(=O)NC2=O)c(C)n1-c1ccc(N2CCOCC2)cc1	i	?	45µM	i	?	?
COc1ccc(Cl)cc1NC(=S)NNC(=O)c1cccnc1	i	i	25.1µM	i	i	i
COC(=O)CCSc1cc(NCCCOC(C)=O)c([N+](=O)[O-])c2nonc12	nt	nt	nt	nt	i	i
Oc1ccc(CN2CCCCC2)nc1-c1ccccc1	i	i	i	i	i	i
Cc1ccccc1-c1nc(SCc2cccnc2)c2c(=O)n(C)c(=O)n(C)c2n1	i	i	56µM	i	i	i
CCCCCCCCCCOC(=O)C[N+](C)(C)C/C=C(/C)Cl	i	i	i	30µM	i	i
Cc1ccc(CNC(=O)C2CCN(C(=O)Nc3ccccc3)CC2)cc1	i	i	i	i	i	i
NS(=O)(=O)c1ccc(NC(=S)N2CCC(Cc3ccccc3)CC2)cc1	22.4µM	?	14.1µM	13.4µM	?	?
CNC(=O)COc1ccc(NC(=O)CCn2nc(-c3ccc(C)cc3)c3ccccc3c2=O)cc1	nt	i	i	nt	i	i
NC(Cc1ccccc1)C(O)(c1ccccc1)c1ccccc1 (stereo unspecified)	i	i	i[0.501 µM]	i	i	i
COCc1cc(C)nc(OCC(=O)N/N=C/c2ccc(OC)c(OC)c2)c1C#N	i	i	?	i	i	i
CCCc1cc(=O)[nH]c(SCC(=O)Nc2sc(C(N)=O)c(C)c2C(=O)OCCOC)n1	nt	i	i[12.7 µM]	i	i	i
O=Cc1ccc(-c2ccccc2C(=O)O)o1	i	i	?	i	i	i
COc1ccc2[nH]c(C)c(CN3CCCCC3)c(=O)c2c1	i	i	i[12.7 µM]	i	i	i
O=c1nc(SCc2c(F)cccc2Cl)nc(-c2ccc(Cl)cc2)[nH]1	i	i	?	21µM	i	i
C=CCSc1nc2sc3c(c2c(=O)n1CC)CCc1ccccc1-3	1.8µM	i	?	3µM	?	?
Cc1ccc(N=CC2=C(O)CC(C)(C)CC2=O)nc1	i	i	?	i	i	i
O=C(CCN1C(=O)/C(=C/c2cccs2)SC1=S)N1CCCCC1	i	8.91µM	10µM	i	?	?
COc1ccc(C(=O)C[N+]2(C)CCOCC2)cc1	i	?	13µM	i	i	22µM
CC(=O)N1CCN(c2ccccc2NC(=O)COc2cc(C)cc(C)c2)CC1	i	i	i	?	i	50µM
CN(C)c1ccc(/C=N\NC(=O)c2csnn2)cc1	40µM	i	i[0.0925 µM]	i	i	i
Cc1sc2ncnc(SCC(=O)N(C)C3CCS(=O)(=O)C3)c2c1C (stereo unspecified)	i	i	i	i	i	i
Cc1ccc(NCc2ccncc2)c(Br)c1	?	22µM	nt	i	28µM	1.6µM

Screens (PubChem)
